# Measured values: the supplement of paper PMC8728848
# The sample as a whole holds a higher share of the strongest signals than the screen did.
# B1: GNA (Galanthus nivalis), P30617 (protein)
# chain: MAKASLLILAAIFLGVITPSCLSDNILYSGETLSTGEFLNYGSFVFIMQEDCNLVLYDVDKPIWATNTGGLSRSCFLSMQTDGNLVVYNPSNKPIWASNTGGQNGNYVCILQKDRNVVIYGTDRWATGTHTGLVGIPASPPSEKYPTAGKIKLVTAK
# What was measured:
# Test in all cases: glycan array binding signal (z-score within array); higher = stronger binding
# Conditions in all cases: glycan notation: IUPAC condensed, linker removed
# Fuc(a1-2)Gal(b1-4)Glc6S = target: Fuc(a1-2)Gal(b1-4)Glc6S
# Method in brief: (§1)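 Columns mapping to the same glycan were averaged after glycan names were converted to IUPAC-condensed notation. The data come from 3228 arrays in the Consortium for Functional Glycomics database, limited to those with an available protein sequence. Binding is reported as a within-array Z-score averaged across arrays of one protein sequence and across linkers.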
# [1] = target: Fuc(a1-2)[Gal(a1-3)]Gal(b1-4)GlcNAc
# Method in brief: as §1
# [2] = target: Fuc(a1-2)[Gal(a1-3)]Gal(b1-4)GlcNAc(b1-3)[Fuc(a1-2)[Gal(a1-3)]Gal(b1-4)GlcNAc(b1-6)]GalNAc
# Method in brief: as §1
# [3] = target: Fuc(a1-2)[Gal(a1-3)]Gal(b1-4)[Fuc(a1-3)]GlcNAc(b1-3)GalNAc
# Method in brief: as §1
# [4] = target: Fuc(a1-3)[Gal(b1-4)]GlcNAc(b1-4)Gal(b1-4)[Fuc(a1-3)]GlcNAc
# Method in brief: as §1
# [5] = target: Gal(a1-3)Gal(b1-4)GlcNAc(b1-2)Man(a1-3)[Gal(a1-3)Gal(b1-4)GlcNAc(b1-2)Man(a1-6)]Man(b1-4)GlcNAc(b1-4)GlcNAc
# Method in brief: as §1
# [6] = target: Gal(a1-3)Gal(b1-4)GlcNAc(b1-6)GalNAc
# Method in brief: as §1
# [7] = target: Gal(a1-3)Gal(b1-4)[Fuc(a1-3)]GlcNAc(b1-2)Man(a1-3)[Gal(a1-3)Gal(b1-4)[Fuc(a1-3)]GlcNAc(b1-2)Man(a1-6)]Man(b1-4)GlcNAc(b1-4)GlcNAc
# Method in brief: as §1
# [8] = target: Gal(b1-3)[Neu5Ac(a2-6)]GlcNAc(b1-4)Gal(b1-4)Glc
# Method in brief: as §1
# [9] = target: Gal(b1-4)GalNAc(a1-3)[Fuc(a1-2)]Gal(b1-4)GlcNAc
# Method in brief: as §1
# Gal(b1-4)GlcNAc = target: Gal(b1-4)GlcNAc
# Method in brief: as §1
# Gal(b1-4)GlcNAc(b1-2)Man = target: Gal(b1-4)GlcNAc(b1-2)Man
# Method in brief: as §1
# [10] = target: Gal(b1-4)GlcNAc(b1-2)Man(a1-6)[Man(a1-3)]Man(b1-4)GlcNAc(b1-4)GlcNAc
# Method in brief: as §1
# [11] = target: Gal(b1-4)GlcNAc(b1-2)[Gal(b1-4)GlcNAc(b1-4)]Man(a1-3)[Gal(b1-4)GlcNAc(b1-2)[Gal(b1-4)GlcNAc(b1-6)]Man(a1-6)]Man(b1-4)GlcNAc(b1-4)GlcNAc
# Method in brief: as §1
# [12] = target: Gal(b1-4)GlcNAc(b1-3)Gal(b1-4)Glc
# Method in brief: as §1
# [13] = target: Gal(b1-4)GlcNAc(b1-3)Gal(b1-4)GlcNAc(b1-2)[Gal(b1-4)GlcNAc(b1-3)Gal(b1-4)GlcNAc(b1-6)]Man(a1-6)[Gal(b1-4)GlcNAc(b1-3)Gal(b1-4)GlcNAc(b1-2)Man(a1-3)]Man(b1-4)GlcNAc(b1-4)GlcNAc
# Method in brief: as §1
# [14] = target: Gal(b1-4)GlcNAc(b1-3)Gal(b1-4)GlcNAc(b1-3)Gal(b1-4)GlcNAc
# Method in brief: as §1
# [15] = target: Gal(b1-4)GlcNAc(b1-3)Gal(b1-4)GlcNAc(b1-3)Gal(b1-4)GlcNAc(b1-2)[Gal(b1-4)GlcNAc(b1-3)Gal(b1-4)GlcNAc(b1-3)Gal(b1-4)GlcNAc(b1-6)]Man(a1-6)[Gal(b1-4)GlcNAc(b1-3)Gal(b1-4)GlcNAc(b1-3)Gal(b1-4)GlcNAc(b1-2)Man(a1-3)]Man(b1-4)GlcNAc(b1-4)[Fuc(a1-6)]GlcNAc
# Method in brief: as §1
# [16] = target: Gal(b1-4)GlcNAc(b1-3)Gal(b1-4)GlcNAc(b1-3)Gal(b1-4)GlcNAc(b1-3)Gal(b1-4)GlcNAc(b1-3)Gal(b1-4)GlcNAc(b1-2)[Gal(b1-4)GlcNAc(b1-3)Gal(b1-4)GlcNAc(b1-3)Gal(b1-4)GlcNAc(b1-3)Gal(b1-4)GlcNAc(b1-3)Gal(b1-4)GlcNAc(b1-6)]Man(a1-6)[Gal(b1-4)GlcNAc(b1-3)Gal(b1-4)GlcNAc(b1-3)Gal(b1-4)GlcNAc(b1-3)Gal(b1-4)GlcNAc(b1-3)Gal(b1-4)GlcNAc(b1-2)Man(a1-3)]Man(b1-4)GlcNAc(b1-4)[Fuc(a1-6)]GlcNAc
# Method in brief: as §1
# [17] = target: Gal(b1-4)GlcNAc(b1-3)[Gal(b1-4)GlcNAc(b1-6)]Gal(b1-4)GlcNAc
# Method in brief: as §1
# Gal3S(b1-4)GlcNAc6S = target: Gal3S(b1-4)GlcNAc6S
# Method in brief: as §1
# Gal3S4S(b1-4)GlcNAc = target: Gal3S4S(b1-4)GlcNAc
# Method in brief: as §1
# Gal3S6S(b1-4)GlcNAc = target: Gal3S6S(b1-4)GlcNAc
# Method in brief: as §1
# [18] = target: GalNAc(b1-3)Gal(a1-6)Gal(b1-4)Glc
# Method in brief: as §1
# GalNAc(b1-3)GalNAc = target: GalNAc(b1-3)GalNAc
# Method in brief: as §1
# [19] = target: GlcNAc(b1-3)Gal(b1-4)GlcNAc(b1-3)[GlcNAc(b1-3)Gal(b1-4)GlcNAc(b1-3)]GalNAc
# Method in brief: as §1
# [20] = target: Man(a1-2)Man(a1-3)[Man(a1-2)Man(a1-6)]Man(a1-6)[Man(a1-3)[Man(a1-6)]Man(a1-6)]Man(b1-4)GlcNAc(b1-4)GlcNAc
# Method in brief: as §1
# [21] = target: Man(a1-2)Man(a1-3)[Man(a1-6)]Man(a1-6)[Man(a1-2)Man(a1-3)]Man(b1-4)GlcNAc(b1-4)GlcNAc
# Method in brief: as §1
# [22] = target: Man(a1-2)Man(a1-6)[Man(a1-3)]Man(a1-6)[Man(a1-2)Man(a1-2)Man(a1-3)]Man(b1-4)GlcNAc(b1-4)GlcNAc
# Method in brief: as §1
# Man(a1-3)[Man(a1-6)]Man = target: Man(a1-3)[Man(a1-6)]Man
# Method in brief: as §1
# [23] = target: Man(a1-3)[Man(a1-6)]Man(a1-6)[Man(a1-2)Man(a1-3)]Man(b1-4)GlcNAc(b1-4)GlcNAc
# Method in brief: as §1
# [24] = target: Man(a1-3)[Man(a1-6)]Man(a1-6)[Man(a1-3)]Man
# Method in brief: as §1
# [25] = target: Man(a1-3)[Man(a1-6)]Man(a1-6)[Man(a1-3)]Man(b1-4)GlcNAc(b1-4)GlcNAc
# Method in brief: as §1
# [26] = target: Man(a1-3)[Man(a1-6)]Man(b1-4)GlcNAc(b1-4)GlcNAc
# Method in brief: as §1
# [27] = target: Man(a1-3)[Man(a1-6)]Man(b1-4)GlcNAc(b1-4)[Fuc(a1-6)]GlcNAc
# Method in brief: as §1
# [28] = target: Neu5Ac(a2-3)Gal(b1-3)GalNAc(b1-4)[Neu5Ac(a2-8)Neu5Ac(a2-3)]Gal(b1-4)Glc
# Method in brief: as §1
# [29] = target: Neu5Ac(a2-3)Gal(b1-4)GlcNAc(b1-3)Gal(b1-4)GlcNAc(b1-2)Man(a1-3)[Neu5Ac(a2-3)Gal(b1-4)GlcNAc(b1-3)Gal(b1-4)GlcNAc(b1-2)Man(a1-6)]Man(b1-4)GlcNAc(b1-4)GlcNAc
# Method in brief: as §1
# [30] = target: Neu5Ac(a2-3)Gal(b1-4)GlcNAc(b1-3)Gal(b1-4)GlcNAc(b1-3)GalNAc
# Method in brief: as §1
# [31] = target: Neu5Ac(a2-3)[GalNAc(b1-4)]Gal(b1-4)GlcNAc(b1-3)GalNAc
# Method in brief: as §1
# [32] = target: Neu5Ac(a2-6)Gal(b1-4)GlcNAc(b1-2)Man(a1-3)Man(b1-4)GlcNAc(b1-4)GlcNAc
# Method in brief: as §1
# [33] = target: Neu5Ac(a2-6)Gal(b1-4)GlcNAc(b1-2)Man(a1-3)[GlcNAc(b1-4)][Neu5Ac(a2-6)Gal(b1-4)GlcNAc(b1-2)Man(a1-6)]Man(b1-4)GlcNAc(b1-4)GlcNAc
# Method in brief: as §1
# [34] = target: Neu5Ac(a2-6)Gal(b1-4)GlcNAc(b1-3)Gal(b1-4)GlcNAc(b1-3)Gal(b1-4)GlcNAc(b1-2)Man(a1-3)[Neu5Ac(a2-6)Gal(b1-4)GlcNAc(b1-3)Gal(b1-4)GlcNAc(b1-3)Gal(b1-4)GlcNAc(b1-2)Man(a1-6)]GalNAc
# Method in brief: as §1
# [35] = target: Neu5Ac(a2-6)GalNAc(b1-4)GlcNAc6S
# Method in brief: as §1
# [36] = target: Neu5Ac(a2-8)Neu5Ac(a2-3)Gal(b1-3)GalNAc(b1-4)[Neu5Ac(a2-3)]Gal(b1-4)Glc
# Method in brief: as §1
# [37] = target: Neu5Ac(a2-8)Neu5Ac(a2-3)Gal(b1-4)GlcNAc
# Method in brief: as §1
# [38] = target: Neu5Ac(a2-8)Neu5Ac(a2-8)Neu5Ac
# Method in brief: as §1
# Neu5Ac(b1-6)GalNAc = target: Neu5Ac(b1-6)GalNAc
# Method in brief: as §1
# [39] = target: Neu5Gc(a2-3)Gal(b1-3)[Fuc(a1-4)]GlcNAc
# Method in brief: as §1
# [40] = target: Neu5Gc(a2-6)Gal(b1-4)GlcNAc
# Method in brief: as §1
binder,measurement,setting,value
B1,glycan array binding signal (z-score),Fuc(a1-2)Gal(b1-4)Glc6S,-0.048
same,glycan array binding signal (z-score),[1],-0.241
same,glycan array binding signal (z-score),[2],-0.171
same,glycan array binding signal (z-score),[3],-0.127
same,glycan array binding signal (z-score),[4],-0.127
same,glycan array binding signal (z-score),[5],2.17
same,glycan array binding signal (z-score),[6],-0.182
same,glycan array binding signal (z-score),[7],-0.106
same,glycan array binding signal (z-score),[8],-0.195
same,glycan array binding signal (z-score),[9],-0.192
same,glycan array binding signal (z-score),Gal(b1-4)GlcNAc,-0.172
same,glycan array binding signal (z-score),Gal(b1-4)GlcNAc(b1-2)Man,-0.167
same,glycan array binding signal (z-score),[10],3.11
same,glycan array binding signal (z-score),[11],0.166
same,glycan array binding signal (z-score),[12],-0.076
same,glycan array binding signal (z-score),[13],-0.093
same,glycan array binding signal (z-score),[14],-0.163
same,glycan array binding signal (z-score),[15],-0.116
same,glycan array binding signal (z-score),[16],-0.018
same,glycan array binding signal (z-score),[17],-0.21
same,glycan array binding signal (z-score),Gal3S(b1-4)GlcNAc6S,0.332
same,glycan array binding signal (z-score),Gal3S4S(b1-4)GlcNAc,-0.065
same,glycan array binding signal (z-score),Gal3S6S(b1-4)GlcNAc,-0.101
same,glycan array binding signal (z-score),[18],-0.142
same,glycan array binding signal (z-score),GalNAc(b1-3)GalNAc,-0.175
same,glycan array binding signal (z-score),[19],-0.172
same,glycan array binding signal (z-score),[20],6.07
same,glycan array binding signal (z-score),[21],2.23
same,glycan array binding signal (z-score),[22],3.2
same,glycan array binding signal (z-score),Man(a1-3)[Man(a1-6)]Man,4.73
same,glycan array binding signal (z-score),[23],5.86
same,glycan array binding signal (z-score),[24],3.04
same,glycan array binding signal (z-score),[25],5.35
same,glycan array binding signal (z-score),[26],9.48
same,glycan array binding signal (z-score),[27],6.97
same,glycan array binding signal (z-score),[28],-0.155
same,glycan array binding signal (z-score),[29],0.02
same,glycan array binding signal (z-score),[30],-0.172
same,glycan array binding signal (z-score),[31],-0.073
same,glycan array binding signal (z-score),[32],-0.17
same,glycan array binding signal (z-score),[33],-0.182
same,glycan array binding signal (z-score),[34],-0.029
same,glycan array binding signal (z-score),[35],-0.173
same,glycan array binding signal (z-score),[36],-0.169
same,glycan array binding signal (z-score),[37],-0.178
same,glycan array binding signal (z-score),[38],-0.155
same,glycan array binding signal (z-score),Neu5Ac(b1-6)GalNAc,-0.21
same,glycan array binding signal (z-score),[39],-0.154
same,glycan array binding signal (z-score),[40],-0.116
